Experimental data taken from the supplement of paper PMC3545927.
The other results are listed elsewhere or left out. The true hit rate is not given.

Biological target: furin, P09958
Test: furin cleavage Z-score vs untreated control; higher = more cleavage, active = 3.5 or more, inactive = 1 or less, 8 variable residues between constant flanks
Summary of the method: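 Sequencing of released DNA, tagged with adapters by PCR, gave read counts used as abundance. That DNA was freed when purified furin cut N-terminally bead-bound 8-mer peptides fused to a cDNA oligonucleotide, in 0.01 ml reactions at 1:10 enzyme:substrate in 50 mM HEPES pH 7.5 with CaCl2 and NaCl, lasting 7.5, 15 or 30 min. The cleavage Z-score was the lowess-adjusted log count versus furin-free reactions, scaled by median absolute deviation.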

Sequence of furin, P09958 (P09958 whole entry): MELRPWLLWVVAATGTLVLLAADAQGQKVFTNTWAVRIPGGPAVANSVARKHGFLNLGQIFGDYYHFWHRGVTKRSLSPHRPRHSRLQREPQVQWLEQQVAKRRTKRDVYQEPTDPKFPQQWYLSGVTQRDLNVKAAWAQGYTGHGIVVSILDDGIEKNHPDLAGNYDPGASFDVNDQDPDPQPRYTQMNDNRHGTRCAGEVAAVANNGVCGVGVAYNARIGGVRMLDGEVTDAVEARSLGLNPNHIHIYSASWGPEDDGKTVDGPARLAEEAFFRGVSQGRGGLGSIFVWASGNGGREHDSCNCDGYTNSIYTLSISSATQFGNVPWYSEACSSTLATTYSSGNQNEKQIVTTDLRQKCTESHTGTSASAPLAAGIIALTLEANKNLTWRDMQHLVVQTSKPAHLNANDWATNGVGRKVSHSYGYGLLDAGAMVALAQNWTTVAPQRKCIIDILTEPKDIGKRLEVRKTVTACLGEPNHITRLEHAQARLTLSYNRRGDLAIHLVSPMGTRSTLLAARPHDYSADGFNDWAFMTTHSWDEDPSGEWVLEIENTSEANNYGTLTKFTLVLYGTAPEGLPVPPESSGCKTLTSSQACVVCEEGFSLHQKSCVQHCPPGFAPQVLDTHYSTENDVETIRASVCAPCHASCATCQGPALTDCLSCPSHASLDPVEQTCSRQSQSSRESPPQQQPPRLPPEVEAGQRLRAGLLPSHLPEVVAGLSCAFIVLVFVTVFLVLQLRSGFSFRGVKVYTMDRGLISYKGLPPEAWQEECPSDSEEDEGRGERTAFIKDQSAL

Row | Sequence | furin cleavage Z-score (7.5 min) | furin cleavage Z-score (15 min) | furin cleavage Z-score (30 min)
1 | CARAAVCTRGAGNASASA [HC751] | 0.0348 (inactive) | -0.103 (inactive) | -0.127 (inactive)
2 | CAISWCLWWLAGNASASA [HC580] | -1.57 (inactive) | -0.298 (inactive) | -1.76 (inactive)
3 | CARRIRPTHPAGNASASA [FS-3048] | -1.48 (inactive) | -0.376 (inactive) | -2.07 (inactive)
4 | CAPCTTPCSGAGNASASA [HC1959] | -0.283 (inactive) | -0.0949 (inactive) | 0.269 (inactive)
5 | CARTRRQDIRAGNASASA [FS-2836] | 3.19 | 3.96 (active) | 4.46 (active)
6 | CARFRRQDIRAGNASASA [FS-2664] | 2.04 | 2.56 | 4.18 (active)
7 | CASPPVPPPRAGNASASA [HC1321] | 0.641 (inactive) | 2.74 | 1.49
8 | CAREERSWFRAGNASASA [FS-2910] | 1.59 | -0.354 (inactive) | -1.01 (inactive)
9 | CARHPRSPPRAGNASASA [FS-2679] | 2.12 | 2.59 | 4.01 (active)
10 | CARFRRLWPCAGNASASA [FS-1705] | -0.433 (inactive) | -0.574 (inactive) | 0.464 (inactive)
11 | CARFRRQQWKAGNASASA [FS-2416] | -0.28 (inactive) | -0.542 (inactive) | -0.363 (inactive)
12 | CATVTESDIRAGNASASA [HC1484] | -1.23 (inactive) | -2.19 (inactive) | -1.8 (inactive)
13 | CADQMEECSQAGNASASA [HC1822] | -1.95 (inactive) | 0.171 (inactive) | 0.415 (inactive)
14 | CAVQCCSMSYAGNASASA [HC2022] | -0.966 (inactive) | 0.322 (inactive) | 0.723 (inactive)
15 | CADLCGSVFLAGNASASA [HC300] | -2.25 (inactive) | -0.764 (inactive) | -0.906 (inactive)
16 | CASDGSWSTVAGNASASA [HC1361] | 1.87 | 1.47 | 0.994 (inactive)
17 | CARAKRQKDFAGNASASA [FS-2885] | 3.42 | 4.84 (active) | 4.86 (active)
18 | CARWKRNLDFAGNASASA [FS-2199] | 6.47 (active) | 7.97 (active) | 10.7 (active)
19 | CARWKRPAFTAGNASASA [FS-1806] | -0.259 (inactive) | 0.293 (inactive) | -0.665 (inactive)
20 | CARWKRPIDLAGNASASA [FS-3131] | -0.222 (inactive) | 0.7 (inactive) | 0.99 (inactive)
21 | CARWKRGLDWAGNASASA [FS-3214] | 7.21 (active) | 8.26 (active) | 10.3 (active)
22 | CALHTPGCVPAGNASASA [HC271] | -1.15 (inactive) | -0.17 (inactive) | 0.0406 (inactive)
23 | CAWIWFCLLLAGNASASA [HC1656] | -0.725 (inactive) | -0.337 (inactive) | -0.583 (inactive)
24 | CAMRAFQRRMAGNASASA [FS-276] | -1.44 (inactive) | -1.21 (inactive) | -0.935 (inactive)
25 | CAKWSRHRRMAGNASASA [FS-175] | 11.5 (active) | 12.9 (active) | 11.2 (active)
26 | CAMRLRIRRMAGNASASA [FS-1601] | 10.1 (active) | 8.78 (active) | 9.1 (active)
27 | CASQSRIRRMAGNASASA [FS-504] | 9.85 (active) | 9.09 (active) | 8.46 (active)
28 | CACWPRHRRVAGNASASA [FS-1314] | 0.553 (inactive) | 1.38 | 2.27
29 | CATQSRIRRMAGNASASA [FS-511] | 5.23 (active) | 7.4 (active) | 6.25 (active)
30 | CATQRRGRTGAGNASASA [HC903] | -0.796 (inactive) | -0.169 (inactive) | -0.351 (inactive)
